# Bioassay records: PubChem BioAssay, National Center for Advancing Translational Sciences (NCATS)
# FBPA coupling cs: counter-screen for Giardia aldolase inhibitors: coupling enzyme system. 0.67% of 290,000 active. AID 2472. coupling enzyme system counterscreen, AmpLite Red fluorescence. activity change, negative = inhibition, % at 58.2 µM, hits read low; in the data active = activity change below about -30%
#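 Counterscreen of the coupled detection system alone, without aldolase: glyceraldehyde-3-phosphate coupling enzymes plus AmpLite Red readout. Compounds at 57.5 uM final, 10 min RT preincubation, 20 min RT reaction, fluorescence 525/598 nm.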
# VP16 counter: counter-screen for ROR gamma inhibitors: Gal4-VP16 reporter; Drosophila S2 Gal4-VP16 UAS-luciferase, luminescence, 20 h; Potency, µM (highest dose often 53.6 µM), for the others: top-dose activity, negative = inhibition, usual class: inhibitors; 3.5% of 310,000 active; AID 2546;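 also: Gal4-VP16 expression switched on by copper sulfate through the metallothionein promoter; potency is read from the fitted curve at half-maximal effect; nearly all actives have a fitted effect of over 50% in size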
# GALK inh: inhibitors of human galactokinase; Potency, µM (titrated, usually from 57.5 µM), for the others: at the highest dose activity change, negative = inhibition, usual class: inhibitors; 0.007% of 270,000 active; Purified GALK, Kinase-Glo residual ATP luminescence; P51570; also: potency is read from the fitted curve at half-maximal effect
#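 The enzyme phosphorylates galactose (100 uM) using ATP (35 uM); inhibition is detected as higher residual ATP, quantified by bioluminescence after 1 h reaction at room temperature, pH 8.0.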
# TrxR1 substrate: is turned over as a substrate by rat TrxR1. O89049. purified TrxR1 substrate turnover, NADPH consumption readout. Potency, µM (titrated, usually from 114 µM), without a hit: top-dose activity change, negative = substrate turnover. 0.01% of 390,000 active. AID 588456; also: potency is read from the fitted curve at half-maximal effect; nearly all actives have a fitted effect of over 50% in size
# Target sequence (O89049 whole entry, looked up): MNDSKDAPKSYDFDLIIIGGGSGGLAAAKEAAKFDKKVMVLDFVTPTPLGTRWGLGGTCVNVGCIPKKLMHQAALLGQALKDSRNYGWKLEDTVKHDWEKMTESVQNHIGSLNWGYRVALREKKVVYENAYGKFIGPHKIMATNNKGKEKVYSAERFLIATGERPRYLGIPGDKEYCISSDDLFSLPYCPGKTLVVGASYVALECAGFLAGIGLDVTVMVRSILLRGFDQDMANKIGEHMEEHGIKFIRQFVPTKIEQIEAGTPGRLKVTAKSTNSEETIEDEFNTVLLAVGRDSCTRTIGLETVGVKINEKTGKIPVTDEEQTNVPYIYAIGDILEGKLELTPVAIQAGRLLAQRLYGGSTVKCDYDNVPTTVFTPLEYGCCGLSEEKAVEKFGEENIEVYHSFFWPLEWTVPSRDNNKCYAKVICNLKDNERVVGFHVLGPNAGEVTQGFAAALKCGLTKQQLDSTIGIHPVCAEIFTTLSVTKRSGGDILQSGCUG
#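 Rat TrxR1, dispensed at 90 nM, was prereduced with 400 uM NADPH (final) for 5 min at ~22 deg C, then incubated with compound 15 min before 400 uM selenite. A first-read NADPH fluorescence drop versus no-compound background flagged substrates.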
# RORgamma inh: inhibitors of mouse ROR gamma transcriptional activity; Potency, µM (doses to about 53.6 µM), inactives show top-dose activity change, negative = inhibition, usual class: inhibitors; Drosophila S2 Gal4-RORgamma UAS-luciferase reporter, 20 h; AID 2551; 5.4% of 310,000 active; also: potency is read from the fitted curve at half-maximal effect; nearly all actives have a fitted effect of over 60% in size
#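 Compounds are pin-transferred onto Drosophila Schneider cells expressing a copper-inducible Gal4–ROR gamma transactivation domain fusion. After 1 hr, copper sulfate is added to 700 uM final; luciferase is read 20 hr later.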
# TrxR1 inh: rat TrxR1 inhibition; O89049; recombinant rTrxR1, NADPH fluorescence consumption, selenite substrate; Potency, µM (highest dose often 114 µM), without a hit: top-dose activity change, negative = inhibition, hits mostly inhibitors; 1% of 390,000 active; AID 588453; also: potency is read from the fitted curve at half-maximal effect; nearly all actives have a fitted effect of over 65% in size
#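 Rat TrxR1 (90 nM in the dispensed reagent) was pre-reduced with 400 uM NADPH for 5 min at room temperature, then incubated with compound for 15 min. After 400 uM selenite was added, NADPH fluorescence (Ex 340/Em 450 nm) was followed for 8 min.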
# * marks the source's active call; other numbers are inactive results; ? = inconclusive; . = no result given; ! = not confirmed by another sample; [ ] = dose if it differs, or a comment. Shown are actives, neighbours in structure and some others; about 5.9% of the full set was active somewhere. Unless noted, calls follow the shape of the dose curve; as a rule, active = well fitted curve in the direction sought with a large enough effect; inconclusive = small, poorly fitted or top-dose-only effect, or another doubt; inactive = no such curve, though single readings can be large; an effect the other way counts as inactive or inconclusive. % is scaled to controls: 0 for no effect and ±100 for the full control effect.
SMILES,FBPA coupling cs,VP16 counter,GALK inh,TrxR1 substrate,RORgamma inh,TrxR1 inh
C/C(CCc1oc2ccc(Cl)cc2c1-c1ccc(C)o1)=N\O,-4,-10%,-2%,-5%,?,10µM*
NNC(=O)c1cc(-c2ccco2)[nH]n1,-1,0%,-2%,5%,1%,18%
O=C(CNC(=O)c1ccco1)NCCCc1ccccc1,3,2%,1%,10%[57.1 µM],3%,28%[57.1 µM]
CCCCCC(=O)N1CC2(CC(c3cccc(NC(=O)CC(c4ccccc4)c4ccccc4)c3)=NO2)C[C@@H]1C(N)=O (some centres not stated),3,-16%,3%,-3%,?,9%[57.1 µM]
O=[N+]([O-])c1cccc(N/N=C/c2cc([N+](=O)[O-])ccc2O)c1,0,-10%,2%,-8%,-35%,12%[57.1 µM]
O=C(Nc1ccc2c(c1)OCO2)c1cc(-c2cccc(O)c2)on1,0,14µM*,7%,6%,7.1µM*,11%
O=C(N/N=C/c1cc(Br)ccc1O)C(=O)Nc1ccccc1OC(F)(F)C(F)F,5,2.8µM*,-2%,-4%,0.79µM*,3%
COc1cc(C2c3c(n[nH]c3C)C(=O)N2c2ccc(Br)cc2)ccc1O (configuration not stated),6,26%,-2%,4%,35%,7.9µM*
Cc1ccc2c(c1)c1c3n2CCN(C(=O)CCl)C3CCC1 (configuration not stated),0,11µM*,-6%,10%,2.5µM*,7.9µM*
COc1ccc(C(c2nnnn2C2CCCCC2)N2CCN(c3ccc(OC)cc3)CC2)cc1 (configuration not stated),0,2%,-1%,4%[57.1 µM],-9%,11%[57.1 µM]
O=C(NC(NNc1ccc([N+](=O)[O-])cc1)(C(F)(F)F)C(F)(F)F)c1ccccc1Cl,-2,7%,-2%,-22%,37%,3.2µM*
O=C(Nc1nccs1)c1sc2ccccc2c1Cl,2,5µM*,-1%,8%,2.2µM*,15%
O=C1CCCC2=C1C1(CCCCC1)N=C(Nc1nc3ccccc3o1)N2,1,-5%,22µM*,6%,12%,16%
Cc1ccccc1-c1nc(-c2ccccn2)no1,-7,7.9µM*,14%,9%[57.1 µM],7.1µM*,22%[57.1 µM]
CC(C)Oc1ccc(CNC(=S)Nc2ccccc2)cc1Cl,0,11µM*,-4%,2%,11µM*,19%
Cc1ccc2nc(-c3ccc(NC(=O)COCC(=O)O)cc3)sc2c1,11,-17%,6%,57%[57.1 µM],-17%,-20%
COc1ccc(N=c2ssnc2Cl)cc1,-1,?,-3%,-21%,?,?
C=CCn1c(SCC(=O)NCc2ccco2)nnc1-c1ccc2ccccc2n1,3,-21%,-1%,-7%,-23%,79µM*
Cn1c(=O)c2c(nc(CN3CCN(Cc4ccccc4)CC3)n2CCN2CCOCC2)n(C)c1=O,0,2%,0%,12%,1.6µM*,-15%
S=c1[nH]nc(-c2cc(-c3ccccc3)n[nH]2)n1/N=C/c1ccccc1,8,-19%,1%,0%,-38%,4%
CC1(OC(=O)C2CCCC2)C(=O)C=C2C=C(c3ccsc3)N(Cc3ccc4c(c3)OCO4)C=C2C1=O (configuration not stated),-7,-3%,4%,-4%,-9%,13%[57.1 µM]
COc1cc(C2=NOC(C(=O)N3CCOCC3)C2)cc(OC)c1OC (configuration not stated),0,0%,1%,10%,-12%,24%
CCN(CC)c1ccc(/C=N/NC(=O)c2nnn(-c3nonc3N)c2-c2ccc(C)cc2)cc1,.,?,1%,2%,13µM*,21%
CCOC(=O)c1nc(S(C)(=O)=O)ncc1Cl,-1,5µM*,-1%,10%,4µM*,18µM*
Cc1ccccc1C(=O)Nc1ccccc1N1CCN(C(=O)c2ccccc2)CC1,0,2%,1%,-6%[57.1 µM],4%,13%
SMILES,FBPA coupling cs,VP16 counter,GALK inh,TrxR1 substrate,RORgamma inh,TrxR1 inh
C=CCn1c(-c2ccc(F)cc2)n[nH]c1=S,0,?,4%,-14%[57.1 µM],7.9µM*,0%[57.1 µM]
COc1ccc(/C=C/C(=O)NC(=S)Nc2ccc(S(N)(=O)=O)cc2)cc1OC,3,-3%,-7%,8%[57.1 µM],-8%,13%[57.1 µM]
Cc1cc(C)nc(SCc2cc(=O)c(OC(=O)c3ccc(S(=O)(=O)N4CCCC4)cc3)co2)n1,6,-2%,1%,4%,25%,16µM*
Cc1ccc(-c2csc3ncn(CC(=O)OC(C)C)c(=O)c23)cc1,-1,2%,3%,2%,0%,37%
CCCCN(CCCC)c1ccc(/C=C/c2ccnc3ccccc23)cc1,.,.,.,-2%,.,32%
O=C(/C=C\c1ccccc1[N+](=O)[O-])Nc1ccccc1,-1,22%,-1%,-7%,39%,8%
COc1ccc(Cl)c(Cn2c(NCc3ccco3)nc3c2c(=O)n(C)c(=O)n3C)c1,-25,0.0089µM*,4%,-9%[57.1 µM],-43%,-5%[57.1 µM]
Cc1ccc(C)c(N2CCN(C(=O)CCc3c(C)nn(-c4ccc(N5CCCC5)nn4)c3C)CC2)c1,.,.,.,5%[57.1 µM],.,23%[57.1 µM]
COc1cccc(/C=N/Nc2ncnc3scc(-c4ccccc4)c23)c1O,-6,13µM*,.,-15%,2.8µM*,-12%
Cc1cccn2cc(-c3ccc(S(=O)(=O)N4CCCCC4)cc3)nc12,0,1%,1%,153%,1%,?
CCOc1ccccc1NC(=O)c1cc(Cl)ccc1NC(=O)c1ccco1,4,3%,1%,-2%,3%,-6%
CCC(C)(C(=O)NC1CCCCC1)N(Cc1cccs1)C(=O)c1ccccn1 (configuration not stated),5,23%,-2%,-18%[57.1 µM],?,17%[57.1 µM]
COc1cc(Cl)c(C)cc1NC(c1ccccc1)c1nnc(-c2ccccc2Cl)o1 (configuration not stated),.,.,.,7%,.,23%
CN(Cc1ccccc1)C(=O)c1ccc([N+](=O)[O-])o1,1,?,.,-1%,-45%,?
